Source: PubChem (several laboratories)
APOBEC3G inh = APOBEC3G DNA deaminase inhibitors, primary screen, biochemical, fluorescence, single-stranded DNA substrate, uHTS; 330,000 tested, 0.28% active; inhibition, % at 20 µM; recombinant A3G, ssDNA deamination FAM/TAMRA fluorescence; DNA dC->dU-editing enzyme APOBEC-3G (Homo sapiens), Q9HC16;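 active = inhibition of at least 40% at 20 µM, with no more than 30% in the related APOBEC3A deaminase screen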;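 also: plate controls were DMSO wells with A3G for no effect and wells lacking A3G enzyme for full effect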
PHOSPHO1 inh = PubChem AID 1565; Phosphoethanolamine/phosphocholine phosphatase (Homo sapiens), Q8TCT1; recombinant PHOSPHO1, absorbance phosphatase assay; inhibition, % at 13.3 µM; 290,000 tested, 1.1% active; in the data active = inhibition above about 60%
Target sequence (Q8TCT1 whole entry, looked up): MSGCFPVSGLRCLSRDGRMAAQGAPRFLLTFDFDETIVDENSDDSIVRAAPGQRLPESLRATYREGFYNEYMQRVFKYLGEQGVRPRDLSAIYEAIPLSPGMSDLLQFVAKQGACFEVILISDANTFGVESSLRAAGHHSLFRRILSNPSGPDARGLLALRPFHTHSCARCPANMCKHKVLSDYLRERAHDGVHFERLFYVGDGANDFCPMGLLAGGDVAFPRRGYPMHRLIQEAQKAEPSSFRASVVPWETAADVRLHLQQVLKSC
MITF TRPM1 HTS = activators of MITF-driven TRPM1 promoter reporter, primary screen, cell-based, SK-MEL-5, luciferase, single point. 300,000 tested, 0.75% active. activation, % at 12.5 µM. SK-MEL-5 TRPM1-promoter luciferase, 24 h; % of positive control, neutral wells = 0;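 active = mean activation of at least 80% with every replicate also reaching 80%; inconclusive = mean reaches 80% but some replicate falls short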;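 also: 0% = neutral control wells and 100% = parthenolide positive control wells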
APOBEC3A inh = APOBEC3A ssDNA deaminase inhibitors, primary screen, selectivity assay for APOBEC3G inhibitor project, biochemical, FAM/TAMRA oligo cleavage fluorescence; recombinant A3A, FAM/TAMRA ssDNA deamination fluorescence; inhibition, % at 20 µM; 330,000 tested, 0.41% active; AID 493011, 2011;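 active = at least 40% inhibition at 20 µM here, with at most 30% in a related deaminase screen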;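 also: plate controls were A3A with DMSO for no effect and wells lacking A3A enzyme for full effect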
Target sequence (P31941 whole entry, looked up): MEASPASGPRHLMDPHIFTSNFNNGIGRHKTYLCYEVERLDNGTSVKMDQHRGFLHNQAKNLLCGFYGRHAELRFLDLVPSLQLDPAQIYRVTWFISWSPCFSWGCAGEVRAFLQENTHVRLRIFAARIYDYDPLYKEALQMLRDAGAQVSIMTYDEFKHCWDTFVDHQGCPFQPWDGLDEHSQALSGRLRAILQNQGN
Wnt act = Wnt/beta-catenin pathway activators, primary screen, cell-based, plate reader, single point; Wnt/beta-catenin reporter cell assay, activator; activation, % at 9.35 µM; 300,000 tested, 1.2% active; AID 743398, 2014; in the data active = activation above about 30%, passing the limit was not always enough; inconclusive = no clear call, values can overlap the other calls;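 also: 0% = neutral control wells and 100% = positive control wells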
esBAF inh = Bmi1 luciferase reporter increase in mESCs, primary screen, esBAF inhibitor project, mouse ES cells, Bmi1 luciferase knock-in, single point; 24 h; 100% = twice the neutral-well signal; 350,000 tested, 2% active; AID 602393, 2012; reporter increase, % at 12.5 µM; in the data active = activation above about 40%; inconclusive = no clear call, values can overlap the other calls;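 also: 0% = median of the plate's neutral control wells and 100% = double that signal; a rise in the Bmi1 reporter signal indicates esBAF inhibition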
An asterisk follows results filed as active; ? = inconclusive; . = no result shown; ! = not active in a repeat. In the library only some 3.6% were active in any assay of this set; here they are far more common.

SMILES | APOBEC3G inh | PHOSPHO1 inh | MITF TRPM1 HTS | APOBEC3A inh | Wnt act | esBAF inh
C/C(=N\NC(=O)c1ccc(Cl)cc1)c1cccs1 | . | 13 | 46 | . | 26 | -9
CC1=NC(=O)C(N=Nc2cccc(O)c2)N1c1ccccc1 (stereo not given) | 17 | 95* | 20 | 28 | . | 36
N#Cc1c(/N=C/c2ccc(-c3ccc(C(=O)O)c(Cl)c3)o2)sc2c1CCCC2 | -4 | . | 13 | 1 | 0 | 10
CC(C)C#Cc1ccc([C@H]2[C@@H](CO)N(C(=O)C3CCOCC3)[C@H]2C#N)cc1 | . | . | . | . | . | 4
C[C@@H]1CN([C@H](C)CO)C(=O)c2cc(-c3cccc(C#N)c3)cnc2O[C@H]1CN(C)C(=O)c1cnccn1 | . | . | . | . | . | -2
Cc1cc(C)nc(N2CCC(C(=O)Nc3ccc(Oc4ccccc4)cc3)CC2)n1 | -8 | -2 | -7 | -1 | -1 | -7
COc1cc(OC)c(C2CC(=O)N3CN(c4ccc(C)cc4)CSC3=C2C#N)cc1OC (stereo not given) | 39 | 96* | 56 | 5 | 38* | 36
CO[C@@H]1CN(C)C(=O)c2ccc(NC(=O)C3CC3)cc2OC[C@@H](C)N(C(=O)C2CCOCC2)C[C@@H]1C | . | . | . | . | . | -2
CC(C)(C)OC(=O)N/N=C\C=C\c1ccc2c(c1)OCO2 | -7 | -4 | 119* | -3 | 55* | .
COc1ccc(-c2ccc3nccn3c2)cc1 | . | . | . | . | -1 | 45*
c1ccc(Cc2nc(-c3ccccn3)no2)cc1 | -3 | -1 | 64 | -4 | 23 | 26
O=C(Nc1nccs1)c1ccc(CSc2ccccc2)o1 | -3 | 27 | ? | 1 | 38* | 39
CC1(C)Cc2nc3sc4c(=O)[nH]cnc4c3cc2CS1 | 3 | -17 | 42 | -4 | . | 27
O=C(NCCOc1cccc(Cl)c1Cl)c1cc(-n2cnnc2)ccc1Cl | -6 | 39 | 12 | -1 | 0 | .
COc1cccc(NC(=O)C(=O)NCC2CCCN2S(=O)(=O)c2ccccc2)c1 (stereo not given) | 2 | . | 158* | 0 | 43* | 79*
C[C@@H]1CCCCO[C@@H](CN(C)Cc2ccccc2)[C@@H](C)CN([C@H](C)CO)C(=O)c2cc(NS(=O)(=O)c3ccc(Cl)cc3)ccc2O1 | . | . | . | . | . | 10
CCOC(=O)c1nn(-c2ccccc2C)c(=O)c2c(N)scc12 | 29 | -78 | 5 | 1 | 2 | .
COCC(=O)Nc1ccc2c(c1)C(=O)N(C)[C@@H]1CC[C@H](CC(=O)NCCc3ccccc3)O[C@H]1CO2 | . | . | . | . | . | -5
COc1ccc(-c2cc(C(=O)Nc3ccccc3)on2)cc1 | -3 | 29 | 101* | 2 | 13 | .
O=C(N/N=C/c1cc(Br)cc(Cl)c1O)c1ccc2c(c1)OCO2 | -6 | . | . | 1 | -3 | .
COc1ccc(C(=O)OCCN2CCCCC2)cc1 | -1 | 11 | 7 | 2 | 0 | 8
COc1ccc(Nc2oc(-c3ccc(Cl)cc3)nc2C#N)cc1 | -7 | 29 | 31 | -1 | 13 | 58*
CC(C)=CCC/C(C)=C/CNC(=O)C[C@H]1C[C@H](C(=O)N2CCCCC2)[C@@]2(CCc3ccccc3)c3[nH]c4cc(CCC(=O)N(C)C)ccc4c3CCN2C1=O | 4 | . | -41 | 8 | 1 | 52*
C[C@H](CO)N1C[C@H](C)[C@@H](CN(C)C(=O)Nc2ccccc2)Oc2ccc(NS(=O)(=O)c3cccs3)cc2CC1=O | . | . | . | . | . | 4
C[C@@H]1CCCCO[C@@H](CN(C)C(=O)Nc2ccc(F)cc2)[C@H](C)CN([C@@H](C)CO)C(=O)c2cc(NC(=O)NC3CCCCC3)ccc2O1 | . | . | . | . | . | 5
SMILES | APOBEC3G inh | PHOSPHO1 inh | MITF TRPM1 HTS | APOBEC3A inh | Wnt act | esBAF inh
Cc1cccc(NC(=O)Nc2ccc3c(c2)C(=O)N(C)[C@H]2CC[C@H](CC(=O)O)O[C@H]2CO3)c1 | . | . | . | . | . | -1
CCOC(=O)c1cnc2c(-c3ccccc3)cnn2c1C | -2 | 44 | 73 | 0 | 56* | .
C[C@H](NC(=O)C[C@H]1C[C@@H]2c3cc(NC(=O)CC4CC4)ccc3O[C@@H]2[C@H](CO)O1)c1ccccc1 | . | . | . | . | . | -1
C[C@H](CO)N1C[C@H](C)[C@@H](CN(C)S(=O)(=O)c2cccs2)Oc2c(NC(=O)Nc3ccc4c(c3)OCO4)cccc2C1=O | 8 | . | 9 | -3 | -1 | 57*!
CC(C)Oc1cccc(-c2cc(C(=O)N3CCN(c4ncccn4)CC3)c3ccccc3n2)c1 | -8 | 38 | 51 | -1 | -6 | 60*
CC(C)c1cc(=O)n2[nH]c(SCc3ccccc3)nc2n1 | -9 | 63* | -10 | -4 | -2 | 3
COC(=O)C[C@@H]1CC[C@@H]2[C@@H](COc3ccc(NC(=O)c4ccc(C(F)(F)F)cc4)cc3C(=O)N2C)O1 | . | . | . | . | . | 0
Fc1ccc(N2CCN(c3cnc4ccccc4n3)CC2)cc1 | -2 | 18 | 61 | 4 | 42* | 11
Cn1cnnc1SCC(=O)N1CCN(C(=O)c2ccco2)CC1 | -6 | 28 | -11 | 1 | 2 | .
O=C(/C=C/c1ccc(Cl)c([N+](=O)[O-])c1)Nc1cccnc1 | -5 | 14 | 20 | -4 | 0 | 53*
O=C(CSc1nnc(-c2cc3ccccc3cc2O)n1Cc1ccco1)c1ccc(F)cc1 | -6 | 81* | . | 2 | -7 | 9
CC(C)NC(=O)N(C)C[C@@H]1Oc2cc(-c3cncnc3)ccc2S(=O)(=O)N([C@H](C)CO)C[C@@H]1C | . | . | . | . | . | 1
CCCC(=O)Nc1nc2ccc(OC)cc2s1 | 1 | 16 | 51 | 0 | ? | 58*
CC1CCC(NC(=O)c2ccc(NS(=O)(=O)c3ccc4[nH]c(=O)[nH]c4c3)cc2)CC1 (stereo not given) | -8 | . | 98* | -1 | 23 | .
COc1cccc(CNC(=O)C(C)n2ccc3cc(S(=O)(=O)N4CCCCCC4)ccc32)c1 (stereo not given) | -1 | 18 | 3 | -2 | -2 | 7
COc1ccc(CCC(=O)Nc2nnc(C)s2)cc1 | -2 | . | . | 0 | 63* | .
CC1CCC(NC(=O)CCC(=O)N2CC(C)Oc3ccccc32)CC1 (stereo not given) | -9 | 7 | 62 | -2 | 11 | 55*
C[C@@H]1CN([C@H](C)CO)C(=O)c2cc(NC(=O)Nc3ccccc3)ccc2O[C@@H](C)CCCCO[C@H]1CN(C)Cc1ccc(C(=O)O)cc1 | . | . | . | . | . | -7
CCN1C(=S)SC(=O)C1=C1C=C(C)OC(C)=C1 | -3 | 5 | 91* | -6 | . | .
O=C(NCC[C@H]1CC[C@@H](NC(=O)C2CC2)[C@@H](CO)O1)Nc1ccc(C(F)(F)F)cc1 | . | . | . | . | . | 4
Cc1ccc(N(C(=O)Cn2nnc(-c3cccs3)n2)C(C(=O)NC2CCCC2)c2ccncc2)cc1 (stereo not given) | -3 | 60* | 2 | -1 | -1 | -5
